Assay [1] in a line: cAMP Responsive Elements (CRE) small molecule antagonists, cell-based qHTS assay: qHTS cell viability counter screen (AID 2060913). Further: nearly all actives have a fitted effect of over 40% in size. Put shortly: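 HEK293T CRE-bla, 2,000 cells/well, 18 h preincubation; cpd in DMSO + NKH477 0.25 uM final, 3 h 37 C/5% CO2; LiveBLAzer 2 h RT, then CellTiter-Glo 30 min RT, luminescence.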
Assay [2] in a line: cAMP Responsive Elements (CRE) small molecule agonists, cell-based qHTS assay: qHTS cell viability counter screen (AID 2060914).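 Further: viability read after 3 h of compound exposure; nearly all actives have a fitted effect of over 50% in size.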 An outline of the steps: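 CRE-bla HEK 293T cells, plated 18 h at 37 °C, were exposed to compounds for 3 h at 37 °C/5% CO2. Viability was then measured in the same wells by CellTiter-Glo luminescence after 30 min at room temperature.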

Records with an inconclusive call do not appear. Unmarked numbers belong to inactive results. The source made the active and inactive calls. The call rests on the fitted dose curve; in most records, active means well fitted cell-killing curve with a large enough effect in the repeat runs; inconclusive means weak or mixed curves, or effect the other way; inactive means flat fitted curve, though single readings scatter.
On the % scale 0 is the no-effect control and ±100 the full control effect; potency means the concentration at half of the fitted maximal effect.

On to `O=S(=O)(O)c1ccc(O)cc1`, for which the Potency result in assay [1] and in assay [2] was “inactive” throughout.

For the compound `CCCCCCCC/C=C\CCCCCCCC(=O)OCC`, the Potency entry in assay [1] and in assay [2] was “inactive” each time.

As to `CC(=O)C1=C(C)[C@@H]2C[C@@]3(C1)[C@H](C)CC[C@H]3C2(C)C`, the Potency result in assay [1] and in assay [2] was “inactive” each time.

As for `CO[Si](CCCOCC1CO1)(OC)OC` (centres undefined), the Potency entry in assay [1] and in assay [2] was “inactive” throughout.

On to `CCC(C)S` (centres undefined), for which the viability change, negative = cytotoxic in assay [1] was 3.82% [at 3.27 µM]. In addition, in assay [2], the activity change, negative = cytotoxicity is 5.15% [at 3.27 µM].

`Oc1ccccc1O`: the Potency entry in assay [1] and in assay [2] was “inactive” throughout.

Consider `CC12CCC(C1)C(C)(C)C2O` (centres undefined), for which the Potency entry in assay [1] and in assay [2] was “inactive” each time.

Turning to `C=C(C)C(=O)OC1CC(C)CC(C)(C)C1` (centres undefined), the Potency entry in assay [1] and in assay [2] was “inactive” throughout.

Consider `CCCCCCCCCCCO`, for which the Potency entry in assay [1] and in assay [2] was “inactive” each time.

With `CC(C)(C)c1ccc(-c2ccc(C(C)(C)C)cc2)cc1`, the Potency result in assay [1] and in assay [2] was “inactive” each time.

Take `Nc1cc(C(F)(F)F)ccc1S`: the Potency entry in assay [1] and in assay [2] was “inactive” each time.

Turning to `C/C=C(\C)C(=O)OCC/C=C\CC`, the Potency result in assay [1] and in assay [2] was “inactive” in each case.

Regarding `O=C1c2ccccc2C(=O)C1c1ccc2cc(S(=O)(=O)O)cc(S(=O)(=O)O)c2n1`, the Potency entry in assay [1] and in assay [2] was “inactive” in each case.

With `CCNc1cccc(C)c1`, the Potency result in assay [1] and in assay [2] was “inactive” in each case.

On to `CC(C)NCC(O)COc1ccc(CCOCC2CC2)cc1` (centres undefined), for which the Potency entry in assay [1] and in assay [2] was “inactive” each time.

Turning to `CC(C)NNC(=O)c1ccncc1`, the Potency result in assay [1] and in assay [2] was “inactive” in each case.

Turning to `c1ccc2[nH]ccc2c1`, the Potency entry in assay [1] and in assay [2] was “inactive” each time.

On to `CCCCCCCCCCC=O`, for which the Potency entry in assay [1] and in assay [2] was “inactive” each time.

On to `CCc1cccc(CC)c1N`, for which the Potency entry in assay [1] and in assay [2] was “inactive” in each case.

Turning to `CCC(=O)CC(C)CC` (centres undefined), the viability change, negative = cytotoxic in assay [1] was -1.01% [at 0.349 µM]. In addition, in assay [2], the activity change, negative = cytotoxicity was 6.36% [at 0.349 µM].

As for `Cc1ccc(Nc2ccc(O)c3c2C(=O)c2ccccc2C3=O)cc1`, the Potency result in assay [1] and in assay [2] was “inactive” each time.

Consider `CCN(CC)C(=O)c1ccc(O)c(OC)c1`, for which the Potency entry in assay [1] and in assay [2] was “inactive” in each case.

Turning to `CCCCCCCCCCCCSC#N`, the Potency entry in assay [1] and in assay [2] was “inactive” each time.

For `Cc1cc2nc(N)sc2cc1C`, the Potency entry in assay [1] and in assay [2] was “inactive” in each case.

On to `CCCCCCCCSCc1cc(C)c(O)c(CSCCCCCCCC)c1`, for which the Potency result in assay [1] and in assay [2] was “inactive” each time.

For the compound `OCC1CCC(CO)CC1` (centres undefined), the Potency result in assay [1] and in assay [2] was “inactive” each time.

For the compound `c1ccc2nccnc2c1`, the Potency entry in assay [1] and in assay [2] was “inactive” throughout.

For the compound `CCN(Cc1ccncc1)C(=O)C(CO)c1ccccc1` (centres undefined), the Potency entry in assay [1] and in assay [2] was “inactive” in each case.

Take `CCCC(=O)O[C@]1(C(=O)COC(=O)CC)CC[C@H]2[C@@H]3CCC4=CC(=O)CC[C@]4(C)[C@H]3[C@@H](O)C[C@@]21C`: the viability change, negative = cytotoxic in assay [1] is 9.89% [at 18.9 µM]. Further, in assay [2], the activity change, negative = cytotoxicity was -7.63% [at 18.9 µM].

Consider `C[N+](C)(C)CC(O)CC(=O)[O-]` (centres undefined), for which the Potency entry in assay [1] and in assay [2] was “inactive” each time.

Consider `C/C=C(\C)C(=O)OCc1ccccc1`, for which the Potency entry in assay [1] and in assay [2] was “inactive” each time.

`CCCCN1CCCC[C@H]1C(=O)Nc1c(C)cccc1C`: the Potency result in assay [1] and in assay [2] was “inactive” throughout.

`COc1cc(Nc2c(C#N)cnc3cc(OCCCN4CCN(C)CC4)c(OC)cc23)c(Cl)cc1Cl`: the Potency result in assay [1] and in assay [2] was “inactive” in each case.

For the compound `CNc1ncnc2nc[nH]c12`, the Potency entry in assay [1] and in assay [2] was “inactive” throughout.

As for `CSc1ccc(C=O)cc1`, the Potency entry in assay [1] and in assay [2] was “inactive” in each case.

For `CC1=C(C(=O)O)N2C(=O)[C@@H](NC(=O)[C@H](N)c3ccccc3)[C@H]2SC1`, the Potency result in assay [1] and in assay [2] was “inactive” throughout.

In the case of `CCN[C@@H]1C[C@H](N)[C@@H](OC2OC(CN)=CCC2N)[C@H](O)[C@H]1O[C@H]1OC[C@](C)(O)[C@H](NC)[C@H]1O` (some centres undefined), in assay [1], the viability change, negative = cytotoxic was 1.22% [at 0.349 µM]. For the same compound, the activity change, negative = cytotoxicity in assay [2] was 3.46% [at 0.349 µM].

For the compound `NCCN1CCNC1=O`, the Potency result in assay [1] and in assay [2] was “inactive” each time.

Regarding `COC(=O)/C=C(\C)CCC=C(C)C`, the Potency result in assay [1] and in assay [2] was “inactive” throughout.

In the case of `O=C1CC2(CCCC2)CC(=O)N1CCCCN1CCN(c2ncccn2)CC1`, the Potency result in assay [1] and in assay [2] was “inactive” throughout.

`O=[N+]([O-])c1cccc(Cl)c1Cl`: the Potency entry in assay [1] and in assay [2] was “inactive” throughout.

As to `CCOC(=O)[C@H](CCc1ccccc1)N[C@H]1CS[C@H](c2cccs2)CN(CC(=O)O)C1=O`, the Potency result in assay [1] and in assay [2] was “inactive” throughout.

As for `CN(c1nccc(=O)[nH]1)C1CCN(c2nc3ccccc3n2Cc2ccc(F)cc2)CC1`, the Potency result in assay [1] and in assay [2] was “inactive” each time.

As to `F[B-](F)(F)F`, the Potency entry in assay [1] and in assay [2] was “inactive” in each case.

As to `CC1CCN(CCCC(=O)c2ccc(F)cc2)CC1`, the Potency entry in assay [1] and in assay [2] was “inactive” each time.

Consider `O=C(O)CN(CC(=O)O)CC(=O)O`, for which the Potency entry in assay [1] and in assay [2] was “inactive” throughout.

For `Nc1ccc2cc3ccccc3cc2c1`, the Potency entry in assay [1] and in assay [2] was “inactive” throughout.

For the compound `CC(C)(Oc1ccc(Cl)cc1)C(=O)O`, the Potency result in assay [1] and in assay [2] was “inactive” throughout.

With `COCCCC/C(=N\OCCN)c1ccc(C(F)(F)F)cc1`, the Potency entry in assay [1] and in assay [2] was “inactive” each time.

On to `NS(=O)(=O)c1cc(C2(O)NC(=O)c3ccccc32)ccc1Cl` (centres undefined), for which the Potency result in assay [1] and in assay [2] was “inactive” each time.

With `CCCC(=O)OCCC(C)C`, the Potency entry in assay [1] and in assay [2] was “inactive” each time.

Regarding `C#C[C@]1(OC(C)=O)CC[C@H]2[C@@H]3CCC4=C/C(=N/O)CC[C@@H]4[C@H]3CC[C@@]21CC`, the Potency entry in assay [1] and in assay [2] was “inactive” in each case.

`CCCCCCCC[N+](CCCCCCCC)(CCCCCCCC)CCCCCCCC`: the Potency in assay [1] is 19.3 µM (active); in assay [2], 30.6 µM (active).

For `CCCCNC1CC(C)(C)NC(C)(C)C1`, the Potency result in assay [1] and in assay [2] was “inactive” throughout.

Regarding `O=C(O)C(=O)Cc1c[nH]c2ccccc12`, the Potency entry in assay [1] and in assay [2] was “inactive” throughout.

Consider `CCCCC1(COC(=O)CCC(=O)O)C(=O)N(c2ccccc2)N(c2ccccc2)C1=O`, for which the Potency result in assay [1] and in assay [2] was “inactive” throughout.

For `CCCCOC(=O)CC(CC(=O)OCCCC)(OC(C)=O)C(=O)OCCCC`, the Potency entry in assay [1] and in assay [2] was “inactive” in each case.

For the origin of these results see PubChem BioAssay (Tox21).
